HCMV antiviral: inhibitors of human cytomegalovirus; 410,000 compounds, 4.5% hits; HFF cells, HCMV-luciferase reporter, 72 h; active compounds read low; activity change, negative = inhibition, % at 57.5 µM; AID 1259415; in the data active means activity change below about -60%; inconclusive means no clear call, values can overlap the other calls; inactive means above about -39%
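Cell-based, HFFs, 1000 cells/well, 16 h 37C; cpds in DMSO + HCMV-luc, MOI 1 PFU/cell; 72 h 37C; OneGlo luminescence after 5 min RT; norm. to buffer vs Salinomycin 10uM.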
LASV entry inh: inhibitors of Lassa virus binding or cell entry. Lassa virus pseudotype entry inhibition, cell reporter. 300,000 compounds, 1.2% hits. Potency, µM (titrated, usually from 37.9 µM), hits mostly inhibitors; calls by dose curve; tested in HEK293 cells; further: nearly all actives have a fitted effect of over 50% in size
FMDV antiviral: antivirals against foot and mouth disease virus; FMDV antiviral cell-based qHTS; Potency, µM (highest dose often 57.9 µM), usual class: inhibitors; 410,000 compounds, 1.2% hits; calls by dose curve; tested in HEK293T cells; further: read-out not given here; nearly all actives have a fitted effect of over 45% in size
Vaccinia mCherry: vaccinia inhibition (mCherry reporter) | Vaccinia virus mCherry reporter infection, fluorescence | Potency, µM (top dose mostly 36.5 µM), actives largely listed as inhibitors | 310,000 compounds, 0.63% hits; calls by dose curve; tested in A549 cells; further: nearly all actives have a fitted effect of over 35% in size
Marburg entry inh: inhibitors of Marburg virus binding or cell entry; Marburg virus pseudotyped entry inhibition, cell reporter; Potency, µM (titrated, usually from 37.8 µM), usual class: inhibitors; 300,000 compounds, 1.8% hits; AID 540276; calls by dose curve; tested in HEK293 cells
VACV Venus inh: vaccinia inhibition (Venus reporter); Potency, µM (series often up to 36.5 µM), hits mostly inhibitors; Vaccinia virus Venus reporter expression, fluorescence; 330,000 compounds, 0.46% hits; calls by dose curve; tested in A549 cells; further: nearly all actives have a fitted effect of over 30% in size
A number is an active result; . = inactive; ? = inconclusive; / = no result shown; + = active, no number; ! = not active in a repeat; [ ] = another dose, or the depositor's remark. Compounds with a hit are over-represented: about 6.5% of the library has one in this group of screens.

SMILES	HCMV antiviral	LASV entry inh	FMDV antiviral	Vaccinia mCherry	Marburg entry inh	VACV Venus inh
CCc1nnc(NC(=O)c2nc(S(C)(=O)=O)ncc2Cl)s1	.	.	?	.	.	.
CC(OC(=O)c1cccc(-n2cnnn2)c1)c1nc2ccccc2c(=O)[nH]1 (stereo not given)	-65	/	?	/	/	/
COCc1nnc(NC(=O)C2CCN(C(=O)c3ccccc3)CC2)s1	/	/	/	.	/	.
O=C(C=Cc1ccc(O)c(O)c1)NCC(=O)NC(Cc1ccccc1)C(=O)O (stereo not given)	.	/	/	/	/	/
COc1ccc(C(=O)Nc2ccc3oc(-c4cccc(Cl)c4)cc(=O)c3c2O)cc1	-67.5	/	.	.	/	.
COc1ccc(-c2nn(C)c(=O)c3ccccc23)cc1NC(=O)COc1ccc(C)cc1	?	5.8µM	?	/	?	/
Cc1cccc([C@@H]2CN(C)CCc3c2cc(O)c(O)c3Cl)c1	/	/	.	/	?	/
Cc1ccc2[nH]c3c(N4CCc5ccccc5C4)ncnc3c2c1	-67.1	?	?	?	6.31µM	?
CN1CCN(C(=O)c2ccc(Oc3ccc([N+](=O)[O-])cc3)cc2)CC1	.	.	.	.	.	.
Cc1ccccc1-c1cncnc1NCc1cccs1	/	/	.	/	/	/
CCOc1ccc(/C=C/c2nc(C#N)c(NCc3ccc(OC)cc3)o2)cc1	.	?	.	?	.	?
Cc1ccc(CNC(=O)CS(=O)(=O)Cc2nc(-c3ccccc3C)oc2C)cc1	-61	.	.	.	.	.
CC(=O)Nc1ccc(C2C(=O)c3ccccc3C2=O)cc1	.	.	20µM	.	.	.
O=C(/C=C/c1ccccc1)Nn1c(-c2cccs2)nc2ccccc2c1=O	-61	.	.	/	.	/
Cc1ccc2c(c1)C(O)(C1C(=O)N(C)c3ccccc31)C(=O)N2Cc1ccccc1 (stereo not given)	.	/	/	/	/	/
COc1ccccc1-c1nnc2n1N=C(C(C)(C)C)CS2	.	.	.	/	.	/
CC(C)n1cc(NC(=O)COc2ccccc2Cl)cn1	-61	.	.	.	.	.
S=c1nc[nH]c2c1ncn2C1CCCO1 (stereo not given)	.	?	.	11µM	?	?
O=C(Cn1ncc(Cl)c(Cl)c1=O)N1CCc2ccccc21	-95	?	?	?	?	?
N=c1n(CC(=O)c2ccc([N+](=O)[O-])cc2)c2ccccc2n1Cc1ccccc1Cl	?	.	28µM	.	?	.
Cc1noc(C)c1CSCC(=O)N1CCN(c2ccc(F)cc2)CC1	-60	.	?	?	?	.
COc1ccc(CN2CCc3c(c(=O)n4ncc(C(=O)N5CCN(c6ccccc6OC)CC5)c4n3C)C2)cc1	-84.3	?	?	.[7.34 µM]	/	?
COc1cccc(NC(=O)Nc2nc(-c3ccc(OC)c(OC)c3)cs2)c1	-99.4	?	25.1µM	?	?	14.1µM
Brc1ccc2ncnc(NCc3ccccc3)c2c1	-96	?	?	/	?	?
CN1C(=O)Cc2cc(S(=O)(=O)N3CCN(c4ccc(Cl)cc4)CC3)ccc21	+!	.	.	.	.	.
SMILES	HCMV antiviral	LASV entry inh	FMDV antiviral	Vaccinia mCherry	Marburg entry inh	VACV Venus inh
COc1ccc(C2CC2/C(=N/O)c2ccccn2)cc1 (stereo not given)	.	.	.	?	.	.
CCc1nc(NC(C)C)c2oc3ccccc3c2n1	.	.	.	.[1.46 µM]	.	.
C=C1C(=O)[C@]23C[C@H]1CCC2[C@]1(C)C(=O)CC[C@@](C)(C(=O)O)C1C[C@@H]3O (stereo not given in full)	.	/	35µM	?	/	?
Cc1sc2ncnc(N3CCN(S(=O)(=O)c4ccc(Br)cc4)CC3)c2c1C	.	.	?	.	.	.
COc1cc2c(NC3CCN(C(C)C)CC3)nc(N3CCCN(C)CC3)nc2cc1OCCCN(C)C	/	/	/	?	/	0.25µM
Cc1cccc(CN2CCc3nnc(C(C)NC(=O)C4CCOCC4)n3CC2)c1 (stereo not given)	/	/	.	.	/	.
O=C1C(C2=C(O)c3ccccc3C2=O)=Nc2ccccc21	-78	?	.	/	?	/
CCOc1ccccc1NC(=O)c1c(NC(=O)Cc2ccccc2)sc2c1CCCC2	.	.	.	.	/	.
c1ccc(-c2ccc(-c3cn4c(n3)CCC4)cc2)cc1	-61.7	10µM	?	.	7.08µM	.
COc1cc(OC)c(OC)cc1CN1CCN(Cc2ccc(SC)cc2)CC1	.	?	.	/	7.3µM	/
CNC(=O)Oc1cccc(-c2cn3cc(Cl)ccc3n2)c1	?	?	.	.	2.8µM	.
CSC[C@H]1CN(c2ccc(Br)cc2)C(=O)[C@H]1CC(=O)Nc1ccccc1	/	.	/	/	/	/
Cc1cccc(Nc2c(-c3cccs3)nc3nc(C)cc(C)n23)c1	.	.	.	.	?	.
O=C1/C(=C/c2ccc(C(=O)O)cc2)CCC/C1=C\c1ccc(C(=O)O)cc1	.	.	.	.	.	.
O=C(CNC(=O)c1cccc(Br)c1)N/N=C/c1ccc[nH]1	?	?	.	.	6.31µM	.
Oc1cc(-c2nc3ccccc3s2)cc2c1OCCN(Cc1cccn1-c1ncccn1)C2	/	/	.	.	/	.
Cc1ccc(S(=O)(=O)c2nc(-c3cccs3)oc2SC(C)C)cc1	.	.	.	.	.	.
O=C(Nc1ccc(F)cc1)c1nc(S(=O)(=O)Cc2ccccc2)ncc1Cl	-112	/	?	/	/	/
CCOc1ccc(-n2c(=O)c3c(C)c(C)sc3n(Cc3cc(=O)n4cc(Cl)ccc4n3)c2=O)cc1	.	.	.	.	.	.
CCOc1ccccc1NC(=O)Cn1ncc2c(=O)oc3ccc(C)cc3c21	.	?	.	.	.	.
CN(C)c1ccc(/C=C/C(=O)c2ccccc2O)cc1	.	.	.	/	?	/
COc1ccc(OC)c(-n2c(CNC3CCN(Cc4ccccc4)CC3)nc3ccccc3c2=O)c1	-106	.	.	/	.	/
COC(=O)[C@@H]1CCCN1Cc1ccc2c(c1)CN(Cc1cccn1-c1ncccn1)CCO2	/	/	?	.	/	.
Cc1ccc(NC(=O)c2ccc(CN3CCN(C)CC3)cc2)cc1Nc1nccc(-c2cccnc2)n1	-78	/	.	.	/	.
COc1cc(N)c(Cl)cc1C(=O)OCC(=O)NCC1CCCCC1	-66.4	.	.	.	?	.
COCCN(Cc1ccc(C)c(Br)c1)S(=O)(=O)c1ccc2[nH]c(=O)ccc2c1	.	?	.	.	/	.

Compound activity: PubChem BioAssay, National Center for Advancing Translational Sciences (NCATS)
